# This is a sample that favours compounds with a hit; in the whole collection about 2.2% have one here.
# IL-2 act: qHTS of IL-2 Activators; IL-2 activation reporter assay, cell-based qHTS; stimulated with anti-CD3/CD4/CD28 beads; in transgenic mouse T cells; actives 0.065% (n = 360,000); activation, % (series mostly up to about 46 µM); AID 652025, 2013; in the data active = activation above about 50%; inconclusive = mostly about 30% to 49%; note: 0% is about no effect
#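 Readout: EGFP and DsRed signals by fluorescent plate cytometry. Unstimulated transgenic mouse T cells received compound 60 min before antibody-bead stimulation, then incubated 18 h at 37 degrees C.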
# IDH1 R132H inh: qHTS for Inhibitors of mutant isocitrate dehydrogenase 1 (IDH1): qHTS; IDH1-R132H enzyme, NADPH consumption, diaphorase/resazurin fluorescence; Potency, µM (doses to about 76.6 µM), without a hit: top-dose activity change, negative = inhibition, actives largely listed as inhibitors; actives 0.093% (n = 390,000); AID 602179, 2012; note: potency is the fitted concentration of half-maximal effect; % is set by controls: 0 for no effect and ±100 for the full control effect; nearly all actives have a fitted effect of over 65% in size
#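 IDH1-R132H (0.5 ug/mL dispensed) in pH 7.5 Tris buffer was preincubated 30 min with compound, then given a substrate mix of 0.016 mM NADPH and 2 mM alpha-KG for 80 min at room temperature; remaining NADPH was read by diaphorase/resazurin fluorescence.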
# BRCA1 expr up: qHTS Assay to Identify Small Molecule Activators of BRCA1 Expression; MCF7-BRCA1-FFLuc reporter, luminescence, 48 h; response scale: scaled: vehicle 0%, 10 µM genistein 100%; Potency, µM (series often up to 46.1 µM), for the others: at the highest dose activation, usual class: activators; actives 1.1% (n = 380,000); note: potency is the fitted concentration of half-maximal effect; nearly all actives have a fitted effect of over 80% in size
#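 Luminescence from a BRCA1-driven firefly luciferase in MCF7 cells was the read-out, taken 15 min after substrate addition following 48 h compound exposure at 37 °C. Data were normalized to a 10 microM genistein control and DMSO vehicle.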
# TrxR1 substrate: qHTS Assay for Substrates of Mammalian Selenoprotein Thioredoxin Reductase 1 (TrxR1): qHTS. Thioredoxin reductase 1, cytoplasmic (Rattus norvegicus), O89049. purified TrxR1 substrate turnover, NADPH consumption readout. Potency, µM (titrated, usually from 114 µM), inactives show at the highest dose activity change, negative = substrate turnover. actives 0.01% (n = 390,000); note: potency is the fitted concentration of half-maximal effect; % is set by controls: 0 for no effect and ±100 for the full control effect; nearly all actives have a fitted effect of over 50% in size
# Target sequence (O89049 whole entry, looked up): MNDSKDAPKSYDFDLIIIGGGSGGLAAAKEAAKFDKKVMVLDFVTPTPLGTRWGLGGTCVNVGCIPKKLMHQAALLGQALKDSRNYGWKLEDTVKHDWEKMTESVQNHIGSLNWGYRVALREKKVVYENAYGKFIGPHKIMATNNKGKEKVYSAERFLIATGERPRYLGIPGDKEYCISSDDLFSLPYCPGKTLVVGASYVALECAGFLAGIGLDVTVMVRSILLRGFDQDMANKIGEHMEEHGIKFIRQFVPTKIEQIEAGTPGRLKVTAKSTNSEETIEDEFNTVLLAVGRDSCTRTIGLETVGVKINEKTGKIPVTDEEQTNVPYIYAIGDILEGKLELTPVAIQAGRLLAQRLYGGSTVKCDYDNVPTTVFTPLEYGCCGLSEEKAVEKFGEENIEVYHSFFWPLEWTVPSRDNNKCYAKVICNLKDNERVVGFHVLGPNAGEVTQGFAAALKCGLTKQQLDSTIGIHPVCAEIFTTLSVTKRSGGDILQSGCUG
#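 Rat TrxR1, dispensed at 90 nM, was prereduced with 400 uM NADPH (final) for 5 min at ~22 deg C, then incubated with compound 15 min before 400 uM selenite. A first-read NADPH fluorescence drop versus no-compound background flagged substrates.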
# Giardia kill: Small Molecules that selectively kill Giardia lamblia: qHTS; actives 0.15% (n = 340,000); AID 540267, 2011; activity change, % at 7.66 µM, hits read low; Giardia lamblia trophozoite viability; in the data active = activity change below about -80%; inconclusive = between about -30% and that limit;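 note: parasites exposed to compound for two days anaerobically before the ATP read; % is set by controls: 0 for no effect and ±100 for the full control effect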
#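 ATP-content bioluminescence gauges trophozoite survival. Cells (100/well) receive compound and incubate anaerobically for 48 hrs at 37 deg C; detection reagent follows for 15-30 min at room temperature.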
# rTrxR1 inhibitor: qHTS Assay for Inhibitors of Mammalian Selenoprotein Thioredoxin Reductase 1 (TrxR1): qHTS; Thioredoxin reductase 1, cytoplasmic (Rattus norvegicus), O89049; recombinant rTrxR1, NADPH fluorescence consumption, selenite substrate; Potency, µM (highest dose often 114 µM), for inactives: at the top dose activity change, negative = inhibition, usual class: inhibitors; actives 1% (n = 390,000); AID 588453, 2011; note: potency is the fitted concentration of half-maximal effect; % is set by controls: 0 for no effect and ±100 for the full control effect; nearly all actives have a fitted effect of over 65% in size
#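 Rat TrxR1 (90 nM in the dispensed reagent) was pre-reduced with 400 uM NADPH for 5 min at room temperature, then incubated with compound for 15 min. After 400 uM selenite was added, NADPH fluorescence (Ex 340/Em 450 nm) was followed for 8 min.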
# IDH1 autofl: qHTS for Inhibitors of mutant isocitrate dehydrogenase 1 (IDH1): Cherrypicks Autofluorescence Interference | Resorufin detection reagent fluorescence interference, cell-free | shares compounds with IDH1 R132H inh | inhibition of signal, % at 51.2 µM | 750 tested, under 10 active;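 note: 0% = wells with normal resorufin and full inhibition = wells lacking resorufin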
# WT IDH1 inh: qHTS for Inhibitors of mutant isocitrate dehydrogenase 1 (IDH1): Cherrypicks in WT IDH1; shares compounds with IDH1 R132H inh; WT IDH1 enzyme, NADPH diaphorase/resazurin fluorescence; Potency, µM (titrated, usually from 115 µM), for inactives: at the top dose activity change, negative = inhibition, usual class: inhibitors; actives 9% (n = 750); AID 623995, 2012;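 note: potency is the fitted concentration of half-maximal effect; 0% = full WT IDH1 enzyme control and full inhibition = no enzyme wells; nearly all actives have a fitted effect of over 55% in size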
# IDH1 R132H conf: qHTS for Inhibitors of mutant isocitrate dehydrogenase 1 (IDH1): Confirmation of Cherrypicks | shares compounds with IDH1 R132H inh | IDH1 R132H enzyme, NADPH diaphorase/resazurin fluorescence | Potency, µM (titrated, usually from 76.6 µM), inactives show at the highest dose activity change, negative = inhibition, most hits filed as inhibitors | actives 83% (n = 750) | AID 624002, 2012; note: potency is the fitted concentration of half-maximal effect; nearly all actives have a fitted effect of over 50% in size
# Numbers without * were called inactive; ? = inconclusive; nt = no result shown; [ ] = dose if it differs, or a comment. Unless noted, calls come from the whole dose curve; as a rule, active = well fitted curve in the direction sought with a large enough effect; inconclusive = small, poorly fitted or top-dose-only effect, or another doubt; inactive = no such curve, though single readings can be large; an effect the other way counts as inactive or inconclusive.
SMILES,IL-2 act,IDH1 R132H inh,BRCA1 expr up,TrxR1 substrate,Giardia kill,rTrxR1 inhibitor,IDH1 autofl,WT IDH1 inh,IDH1 R132H conf
O=C(Nc1ccc2nccnc2c1)N1CCCCCC1,nt,nt,?,38.0%,-12.6,-15.8%,nt,nt,nt
Cc1ccc(-n2c(SCC(N)=O)nc3c(oc4ccccc43)c2=O)cc1C,nt,0.0%,6.3%,-0.8%,nt,3.6%,nt,nt,nt
O=C1CCCC2=C1C(c1ccc(O)c(Br)c1)C1=C(CCCC1=O)N2c1ccccc1,-0.8,?,-17.0%,-4.4%,-16.7,0.5%,6.5,11.0%,?
COc1ccc(C2c3c(-c4ccccc4)n[nH]c3C(=O)N2c2ccc(C(=O)O)cc2)cc1 (configuration not stated),-1.7,52.1µM*,7.1%,-1.5%,2.3,-1.2%,11.2,?,44.7µM*
COc1cc(C2c3c(-c4ccc(C)cc4)n[nH]c3C(=O)N2c2ccc(F)cc2)ccc1O (configuration not stated),nt,?,-54.2%,-3.8%,nt,4.9%,-2.4,-5.5%,25.1µM*
CC(C)C[C@@H](C(=O)O)N(Cc1cccc(CN([C@@H](CC(C)C)C(=O)O)S(C)(=O)=O)c1)S(C)(=O)=O,0.8,-3.7%,14.1%,1.2%,2.4,-3.1%,nt,nt,nt
COc1ccc(C2c3c(n(C)c4ccccc34)C(=O)N2CC(=O)Nc2c(C)cc(C)cc2C)cc1 (configuration not stated),nt,?,nt,-3.3%,nt,10.7%,-4.2,-9.9%,?
CCN(CC)c1ccc(/C=C/C2=C3C=CC=CC3NC=C2)cc1 (configuration not stated),nt,nt,50.0%,-2.9%,nt,11.8%,nt,nt,nt
O=C1/C(=C\c2ccc(Cl)c(Cl)c2)CN(C(=O)CCN2CCOCC2)C/C1=C/c1ccc(Cl)c(Cl)c1,-6.6,?,-86.3%,11.0%[57.1 µM],?,1.41µM*,-3.9,-3.8%,28.2µM*
CC(C)(C)C1CCc2sc(-c3nnc(CCl)o3)cc2C1 (configuration not stated),-0.5,52.1µM*,18.4%,5.7%,8.4,-6.4%,7.1,-17.6%,39.8µM*
CCc1ccc(C2c3c(-c4ccccc4)n[nH]c3C(=O)N2c2ccc(C(=O)O)cc2)cc1 (configuration not stated),nt,35.5µM*,9.3%,2.8%,nt,7.2%,-5.4,25.1µM*,7.08µM*
O=C(O)c1ccc(N2C(=O)c3[nH]nc(-c4ccccc4)c3C2c2cccc(F)c2)cc1 (configuration not stated),nt,?,2.4%,-3.3%,nt,-0.3%,-5.0,-17.8%,31.6µM*
COC(=O)c1cccc(-n2c(CCC(=O)O)ccc2-c2ccc(OC)cc2)c1,nt,-13.9%,nt,8.0%,nt,?,nt,nt,nt
COc1ccc(-c2cn3c(n2)sc2cc(C(=O)NCc4ccccc4)ccc23)cc1,nt,-15.7%,nt,1.4%,nt,-0.7%,nt,nt,nt
Cc1nc(N2CCCC2)ncc1C(=O)Nc1ccc(F)cc1F,nt,nt,nt,0.2%[57.1 µM],nt,3.2%[57.1 µM],nt,nt,nt

# Assay outcomes from PubChem.
